# Assay results taken from PubChem BioAssay AID709 (SRMLSC, 2007).
# Hit rate of the full screen: of about 65,000 compounds, about 3,600 (5.5%) were called active. The full list was thinned out, with actives kept by preference. Unmarked numbers belong to inactive results.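 How the source made its calls: active means at 10 µM, mean starting fluorescence two-fold or more over control wells; inactive means the rest.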
# Assay: intrinsic fluorescence of library compounds, ex339/em460 – biochemical, MLSMR library, data from DPM-DC assay, artefact control, profiling panel (AID 709);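 further: signal is the first read of a kinetic run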
# Conditions: compound autofluorescence, ex339/em460 nm, NADH buffer; at 10 µM; active compounds read high; 1 = no-compound wells, NADH background
row,SMILES,fluorescence fold increase
1,O=C(NC12CC3CC(CC(C3)C1)C2)N1CCCC(CO)C1 (stereo not given),1.11
2,COc1ccc2oc(=O)c(C(=O)O)cc2c1,3.98 (active)
3,CC(C)(O)C#Cc1ccc(C(=O)N2CCC(C(N)=O)(N3CCCCC3)CC2)cc1,1.1
4,CCOc1ccc2cc(C#N)c(SCC(=O)OC)nc2c1,1.95
5,CCCCCC(=O)Nc1ccc2oc(-c3ccncc3)nc2c1,3.72 (active)
6,COC(=O)C(C)C1Sc2ccccc2NC1=O (stereo not given),1.01
7,C=CCn1c(=S)[nH]c2nc3c(cc2c1=O)COC(C)(C)C3,1.03
8,CN1CCN(CCCNC(=O)c2cc3c(=O)oc4ccccc4c3s2)CC1,1.53
9,CCCC(=O)N1c2ccc(-c3csc(N)n3)cc2CC1C (stereo not given),1.13
10,O=C1NC2(CCCCC2)N=C1c1ccccc1,1.08
11,O=C(C1CCN(S(=O)(=O)Cc2ccccc2)CC1)N1CCCc2ccccc21,1.08
12,CNC(=O)NCCN1CCCC1=O,1.05
13,CCOC(=O)c1ccn(-c2nc(-c3ccco3)cc(C(F)(F)F)n2)n1,2.09 (active)
14,Cc1cc(C)c2c(c1)c(C)cc1nnc(SCC(=O)NCc3ccco3)n12,1.45
15,COc1ccc(C(C(O)C(=O)c2c[nH]c3ccccc23)N2CCN(c3ccccc3)CC2)cc1 (stereo not given),1.15
16,Cc1cc(C)nc(N(C#N)CC(=O)Nc2ccccc2)n1,1.1
17,COc1cc2[nH]c(=O)n(CCC(=O)NC3CCN(Cc4ccccc4)CC3)c(=O)c2cc1OC,1.46
18,COCCNC(=O)CSc1nc2c(n1-c1ccccc1)CCCC2,1.16
19,COc1ccc(N2CCN(C(c3cc4ccc(C)cc4[nH]c3=O)c3nnnn3C3CCCC3)CC2)cc1 (stereo not given),1.25
20,COC(=O)c1c(-c2ccc(C)cc2)csc1N,1.09
21,Cc1ccc(C(C)C)c(OCc2nnc(SCC(=O)Nc3nccs3)n2C)c1,1.13
22,CCOC(=O)N1CCN(C(=O)c2nn(-c3ccc(C)cc3)c(=O)c3c2c2ccccc2n3C)CC1,2.21 (active)
23,C=CCN(CC=C)C(=O)CN1C(=O)c2ccccc2C1=O,1.04
24,CCCS(=O)(=O)N1CCC(C(=O)NCCc2ccc(OC)c(OC)c2)CC1,1.09
25,CC1(C)CC(=O)NC=C(c2ccccc2)C1,1.06

row,SMILES,fluorescence fold increase
1,COCCCn1c2nc3ccccc3nc2c2c(=O)n(Cc3ccc(Cl)cc3)c(C)nc21,3.88 (active)
2,Cc1nc2nc(COc3ccccc3)[nH]n2c(=O)c1Cc1ccccc1,1.09
3,COc1cccc(-n2cc3c(c2-c2ccccc2)c(=O)n(C)c(=O)n3C)c1,2.35 (active)
4,CCN(CC)Cc1c(C(=O)OC)nnn1-c1nonc1N,1.05
5,Cc1cc(NC(=O)c2cccc(N3C(=O)CCC3=O)c2)no1,1.09
6,CCC(=O)N(Cc1cc2cc(OC)ccc2[nH]c1=O)c1ccccc1C,3.71 (active)
7,COC(=O)c1cnn2c(C(F)(F)F)cc(-c3ccco3)nc12,2.46 (active)
8,CCn1c(COc2ccccc2)nnc1SCC(=O)Nc1ccc2c(c1)OCCO2,1.12
9,CCOc1ccccc1NC(=O)CCN1CCN(S(=O)(=O)c2ccc(OC)cc2)CC1,1
10,CCN1CCN(Cc2c(O)ccc3c(=O)c(-c4ccc(OC)c(OC)c4)c(C(F)(F)F)oc23)CC1,1.18
11,COc1ccc(CC(=O)Nc2ccc(-c3nnc(-c4ccc(C)cc4)o3)cc2)cc1,2.89 (active)
12,CC1Oc2ccccc2N(Cc2cccnc2)C1=O (stereo not given),1.14
13,COc1ccc(CCNC(=O)CSc2nnc(-c3cccc(F)c3)o2)cc1OC,1.07
14,COc1cc(OC)c(C(=O)NC2CC(C)(C)NC(C)(C)C2)cc1OC,1.16
15,Cc1cc(=O)[nH]c(SCC(N)=O)c1C#N,1.12
16,CCOC(=O)C1CCN(C(=O)c2oc3ccc(S(=O)(=O)N4CCCCCC4)cc3c2C)CC1,1.08
17,COc1ccc(N2CCN(C(=O)CSc3nc4cc(OC)c(OC)cc4cc3C#N)CC2)cc1,1.03
18,O=C(NCCc1ccc2c(c1)OCCO2)c1cc2ccccc2o1,1.11
19,N#Cc1nc(COc2ccc(-c3ccccc3)cc2)oc1NCc1cccnc1,1.07
20,CCN(c1ccccc1)S(=O)(=O)c1cccc(C(=O)O)c1,0.98
21,CC(NCCO)C(=O)C12CC3CC(CC(C3)C1)C2 (stereo not given),1.13
22,O=c1[nH]c(-c2ccccc2)c(-c2ccccc2)[nH]1,3.71 (active)
23,CCCCc1nc2ccccc2c(NC(=O)CN2CCN(C)CC2)c1CCC,1.08
24,O=C1CC(c2cccc(F)c2)C2=C(CCCC2=O)N1 (stereo not given),1.17
25,COCCn1c(C)cc(C(=O)CSc2ncnc3sc4c(c23)CCC4)c1C,1.55
